“And” between values parts separate entries of the source, which are not always exact repeats. Identical values can stand only once. The source made the active and inactive calls.

Assay [1] can be described thus: optical density shifts of acrAB sulA E. coli – strain DRC41, OD650, 48 h, E. coli filamentation inducer project, primary screen (AID 1152).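 Further: E. coli MC1000 strain DRC41 lacking acrAB efflux pump and sulA.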 Conditions: higher = more signal, called active from +8 up or from −8 down.
A short description of assay [2]: probe aLefty1 binding on compound microarray – biochemical, small-molecule microarray, 635/667 nm fluorescence, primary screen (AID 1153).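 Further: score merges spot fluorescence with signal-to-noise ratio from the scanned slide images.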 Conditions: higher = more signal.
Assay [3] is described as follows: plasmodial surface anion channel blockers, osmotic lysis – cell-based, P. falciparum Indochina, OD700, 1 h, primary screen (AID 1154). The note with it: P. falciparum Indochina infected RBC osmotic lysis, higher = more signal, called active from +8 up or from −8 down.
The nature of assay [4]: plasmodial surface anion channel blockers, osmotic lysis – cell-based, P. falciparum Indochina, OD700, 2 h, primary screen (AID 1155).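 Further: lysis reports solute entry through the parasite surface anion channel PSAC.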 The note with it: P. falciparum Indochina infected erythrocytes, higher = more signal, called active from +8 up or from −8 down.
Assay [5] is described as follows: changes in parasitized red cell lysis, either direction – P. falciparum Indochina, OD700, 3 h, PSAC antagonist project, primary screen (AID 1156). The note with it: P. falciparum-infected erythrocytes, osmotic lysis, higher = more signal, called active from +8 up or from −8 down.
Assay [6] in a line: plasmodial surface anion channel blockers, osmotic lysis – cell-based, P. falciparum Indochina, OD700, 18 h, primary screen (AID 1157). The note with it: P. falciparum Indochina infected erythrocytes, osmotic lysis OD700, 18 h; higher = more signal, called active from +8 up or from −8 down.
Assay [7] in a line: S6 kinase pathway phospho-S6 level changes – cell-based, A549, cytoblot, luminescence, serum-stimulated, primary screen (AID 1158).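 Further: serum-stimulated A549 lung adenocarcinoma cells; signal is phosphorylated S6 detected by cytoblot immunostaining with HRP secondary.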 The note with it: 5 h, higher = more signal.
Assay [8] addresses NADPH oxidase 2 (Homo sapiens) (UniProt P04839). Put plainly: compounds shifting NOX2 Amplex Red fluorescence – cell-based, HEK293-NOX2, PMA-stimulated, NOX inhibitor project, primary screen (AID 1159). Further: test concentration not given here. Conditions: 45 min, higher = more signal, called active from +8 up or from −8 down.
In assay [9] the target is NADPH oxidase 4 (Homo sapiens) (UniProt Q9NPH5). Put plainly: compounds shifting NOX4 Amplex Red fluorescence – cell-based, HEK293-NOX4, tetracycline-induced, NOX inhibitor project, primary screen (AID 1160). The note with it: HEK293-NOX4, Amplex Red H2O2 fluorescence, 45 min; higher = more signal, called active from +8 up or from −8 down.
Assay [10] deals with NADPH oxidase 5 (Homo sapiens) (UniProt Q96PH1). Put plainly: compounds shifting NOX5 Amplex Red fluorescence – cell-based, HEK293-NOX5, NOX inhibitor project, primary screen (AID 1161). Conditions: HEK293-NOX5, ionomycin, 45 min, higher = more signal.
A short description of assay [11]: compound effects on lung adenocarcinoma cell viability – A549, calcein-AM fluorescence, 48 h, basal, profiling panel (AID 1162). Further: test concentration not given here. The note with it: higher = more signal.
Assay [12] is described as follows: compound effects on differentiated 3T3-L1 adipocyte viability – cell-based, 3T3-L1 adipocytes, calcein-AM fluorescence, 48 h, basal, profiling panel (AID 1163). Further: test concentration not given here. The note with it: 3T3-L1 adipocytes viability, higher = more signal.
Assay [13] can be described thus: compound effects on hepatocellular carcinoma cell viability – HepG2, calcein-AM fluorescence, 48 h, basal, profiling panel (AID 1164). Further: test concentration not given here. The note with it: higher = more signal.
Assay [14] is described as follows: compound effects on multiple myeloma cell viability – MM1S, calcein-AM fluorescence, 48 h, basal, profiling panel (AID 1165).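 Further: viability of MM1S multiple myeloma cells under basal unstimulated conditions; test concentration not given here.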 The note with it: higher = more signal.
A short description of assay [15]: calcein-AM signal in unstimulated myeloma cells – cell-based, calcein-AM fluorescence, 48 h, PK04 Diversity Set, profiling panel (AID 1166).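 Further: cells grown under basal conditions without added stimulus; test concentration not given here.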 The note with it: RPMI8226 myeloma viability, higher = more signal.
Assay [16] in a line: JC-1 mitochondrial signal, unstimulated HepG2 cells – cell-based, JC-1 fluorescence, 24 h, 100 nL compound, profiling panel (AID 1167). Further: test concentration not given here. Conditions: HepG2 mitochondrial potential, higher = more signal.
Assay [17] can be described thus: JC-1 mitochondrial signal, unstimulated adipocytes – cell-based, JC-1 fluorescence, 3T3-L1 adipocytes, 24 h, 100 nL compound, profiling panel (AID 1168). Further: test concentration not given here. The note with it: JC-1 mitochondrial fluorescence, higher = more signal, called active from +8 up or from −8 down.
Assay [18] in a line: JC-1 mitochondrial signal, unstimulated myeloma cells – cell-based, JC-1 fluorescence, RPMI8226, 24 h, 100 nL compound, profiling panel (AID 1169). Further: test concentration not given here. The note with it: JC-1 mitochondrial potential fluorescence, higher = more signal.
Assay [19] can be described thus: JC-1 mitochondrial signal, unstimulated MM1S myeloma – cell-based, JC-1 fluorescence, 24 h, 100 nL compound, profiling panel (AID 1170). Further: test concentration not given here. Conditions: MM1S mitochondrial potential, higher = more signal.
The nature of assay [20]: resazurin metabolic signal in A549 cells – cell-based, resazurin fluorescence, 24 h, PK04 Diversity Set, profiling panel (AID 1171). Further: test concentration not given here. The note with it: A549 viability, higher = more signal, called active from +8 up or from −8 down. (In general: Alamar Blue is a resazurin reagent that responds to reducing activity.)

NADPH oxidase 4 (Homo sapiens), sequence (Q9NPH5 whole entry, looked up): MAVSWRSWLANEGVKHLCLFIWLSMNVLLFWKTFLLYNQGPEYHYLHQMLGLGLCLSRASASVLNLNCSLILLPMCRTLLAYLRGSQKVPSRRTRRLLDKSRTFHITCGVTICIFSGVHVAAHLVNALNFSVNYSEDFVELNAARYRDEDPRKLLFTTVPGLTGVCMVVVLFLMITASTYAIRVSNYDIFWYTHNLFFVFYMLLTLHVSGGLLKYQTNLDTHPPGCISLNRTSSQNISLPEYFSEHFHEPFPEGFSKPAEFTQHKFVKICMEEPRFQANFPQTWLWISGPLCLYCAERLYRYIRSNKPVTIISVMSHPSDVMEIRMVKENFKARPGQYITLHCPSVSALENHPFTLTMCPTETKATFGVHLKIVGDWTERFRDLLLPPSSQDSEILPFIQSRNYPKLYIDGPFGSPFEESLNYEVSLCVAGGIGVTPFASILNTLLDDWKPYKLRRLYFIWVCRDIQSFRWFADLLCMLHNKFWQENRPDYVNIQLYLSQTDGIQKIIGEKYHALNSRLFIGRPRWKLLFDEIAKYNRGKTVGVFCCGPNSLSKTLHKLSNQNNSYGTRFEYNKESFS
NADPH oxidase 2 (Homo sapiens), sequence (P04839 whole entry, looked up): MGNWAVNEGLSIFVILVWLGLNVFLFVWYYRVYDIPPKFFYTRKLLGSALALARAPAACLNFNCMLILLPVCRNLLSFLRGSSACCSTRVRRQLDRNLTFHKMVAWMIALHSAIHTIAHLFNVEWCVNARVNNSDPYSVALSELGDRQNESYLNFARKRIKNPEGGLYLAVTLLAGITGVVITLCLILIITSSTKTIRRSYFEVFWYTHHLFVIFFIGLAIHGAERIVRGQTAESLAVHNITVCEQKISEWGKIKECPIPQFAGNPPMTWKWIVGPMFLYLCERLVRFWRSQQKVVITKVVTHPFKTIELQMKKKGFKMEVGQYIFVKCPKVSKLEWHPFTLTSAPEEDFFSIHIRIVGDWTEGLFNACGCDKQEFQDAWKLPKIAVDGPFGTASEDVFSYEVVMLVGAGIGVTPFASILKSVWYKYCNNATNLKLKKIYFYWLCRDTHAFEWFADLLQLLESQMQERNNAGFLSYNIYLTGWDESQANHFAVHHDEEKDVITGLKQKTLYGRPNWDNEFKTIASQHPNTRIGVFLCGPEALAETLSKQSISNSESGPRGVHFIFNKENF
NADPH oxidase 5 (Homo sapiens), sequence (Q96PH1 whole entry, looked up): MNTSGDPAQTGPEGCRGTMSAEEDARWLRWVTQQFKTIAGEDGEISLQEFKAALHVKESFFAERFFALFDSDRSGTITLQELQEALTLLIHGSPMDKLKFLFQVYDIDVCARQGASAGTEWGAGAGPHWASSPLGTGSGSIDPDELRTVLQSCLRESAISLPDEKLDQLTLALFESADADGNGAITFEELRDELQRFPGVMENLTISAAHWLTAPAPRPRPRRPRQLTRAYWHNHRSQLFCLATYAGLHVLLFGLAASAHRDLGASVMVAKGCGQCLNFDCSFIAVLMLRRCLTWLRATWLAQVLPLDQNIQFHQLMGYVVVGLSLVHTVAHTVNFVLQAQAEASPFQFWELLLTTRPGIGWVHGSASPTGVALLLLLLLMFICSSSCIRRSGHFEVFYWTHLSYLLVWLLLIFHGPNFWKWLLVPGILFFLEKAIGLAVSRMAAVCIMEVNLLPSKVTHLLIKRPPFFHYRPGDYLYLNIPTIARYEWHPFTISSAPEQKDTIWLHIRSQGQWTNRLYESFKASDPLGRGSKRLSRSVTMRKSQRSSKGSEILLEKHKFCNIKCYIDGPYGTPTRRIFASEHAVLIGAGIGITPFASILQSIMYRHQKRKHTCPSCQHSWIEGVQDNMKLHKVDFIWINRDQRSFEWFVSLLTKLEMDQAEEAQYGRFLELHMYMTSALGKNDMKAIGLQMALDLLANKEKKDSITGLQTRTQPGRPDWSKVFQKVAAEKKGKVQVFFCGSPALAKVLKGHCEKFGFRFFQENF

In the case of `CCOC(=O)[C@@H]1CC2O[C@]23C[C@@H]1C(=O)N1CCC[C@@H]1[C@H]3O[Si](C)(C)C(C)(C)C` (stereo not given in full), the z-score in assay [1] is -1.1 (inactive) and -0.757 (inactive); in [3], 0.827 (inactive) and -0.309 (inactive); in [4], -0.168 (inactive) and 0.0095 (inactive); in assay [5] it was -0.03 (inactive) and -0.708 (inactive); in assay [6], 0.134 (inactive) and -0.162 (inactive); in assay [7], -0.111 and -0.206. Also, the z-score in assay [8] was 0.937 (inactive) and 0.661 (inactive); in assay [9] it was 0.147 (inactive) and 5.07 (inactive); in assay [10] it was -2.39 and -0.882; in assay [11], -0.889 and -0.825; in assay [12] it was 0.838 and 0.26; in assay [13] it was -0.526 and -0.885. Moreover, the z-score in assay [14] is 0.0049 and -3.22; in assay [15], -0.55 and -0.467; in assay [16] it was -0.904 and -1.08; in assay [17], -0.744 (inactive) and -0.631 (inactive); in assay [18], -0.387 and -0.407; in [19], 0.781 and -1.86. Besides, in assay [20], the z-score is -0.438 (inactive) and -0.287 (inactive). Further, in assay [2], the composite z-score was -0.229 and -0.255.

`CO[C@@H]1C=CCC(=O)N2CCC[C@H]2C(=O)OC[C@H](C)C(=O)OC[C@H]1C`: the z-score in [1] was 0.813 (inactive); in [3], -0.393 (inactive); in [4], -0.25 (inactive); in assay [5], -0.355 (inactive); in assay [6], 0.0084 (inactive); in assay [7], 0.0533. Further, the z-score in assay [8] was -0.773 (inactive); in assay [9], 0.208 (inactive); in assay [10], 0.221; in assay [11] it was 0.616; in [12], 0.345; in [13] it was 1.33. Moreover, the z-score is 0.383 in assay [14]; -0.87 in assay [15]; 0.872 in [16]; 0.673 (inactive) in [17]; -0.0289 in assay [18]; 0.331 in assay [19]. Besides, the z-score in assay [20] is 0.87 (inactive). The compound also showed a composite z-score in [2] of -0.0536.

Turning to `COCn1c2ccccc2c2nnc(C(C)=O)nc21`, the z-score in [1] was -1.46 (inactive) and -0.426 (inactive); in assay [3] it was 1.91 (inactive) and 0.558 (inactive); in assay [4], -0.781 (inactive) and -1.09 (inactive); in assay [5] it was 0.68 (inactive) and 1.07 (inactive); in assay [6] it was -1.28 (inactive) and -1.44 (inactive); in assay [7] it was 2.52 and 1.53. In addition, the z-score in assay [8] was -0.424 (inactive) and -0.738 (inactive); in assay [9], -0.773 (inactive) and -0.0619 (inactive); in [10], -2.97 and -3.35; in assay [11], -0.337 and -0.197; in [12], 0.745 and 0.622; in assay [13] it was -0.786 and -0.47. In addition, the z-score in [14] is -0.32 and -0.151; in [15], -2.16 and -1.74; in assay [16], -2.92 and -0.761; in assay [17] it was 0.0492 (inactive) and 0.883 (inactive); in assay [18] it was -0.79 and -0.473; in [19], -0.189 and -0.639. In addition, the z-score in assay [20] was -0.181 (inactive) and -0.856 (inactive). Besides, in assay [2], the composite z-score was -0.103 and -0.0111.

Take `CCOC(=O)NN=C1C[C@@H](O)[C@@H](O)[C@@H]2[C@@H]3C(=O)N(Cc4ccc5c(c4)OCO5)C(=O)[C@@H]3CC[C@@H]12`: the z-score in assay [1] is 0.806 (inactive); in assay [3], 6.5 (inactive); in [4], 1.29 (inactive); in assay [5] it was 1.34 (inactive); in assay [6] it was 0.574 (inactive); in assay [7], -0.403. The z-score in assay [8] was -0.00897 (inactive); in assay [9], 0.786 (inactive); in assay [10], 0.175; in assay [11] it was 1.24; in assay [12], -0.54; in [13], 0.32. In addition, the z-score in assay [14] is 0.511; in [15], 0.466; in assay [16], 0.598; in [17], 1.11 (inactive); in assay [18], 0.612; in assay [19], -1.25. The z-score in assay [20] was 0.0533 (inactive). This compound also returned a composite z-score in [2] of -0.14.

Take `C[C@@H]1CC[C@H]2C(=O)NC[C@@H](O)CN2[C@H]1c1ccc(Br)cc1`: the z-score was -1.08 (inactive) and -0.445 (inactive) in [1]; 0.211 (inactive) and -0.0955 (inactive) in assay [3]; -0.0378 (inactive) and 0.0974 (inactive) in assay [4]; -0.114 (inactive) and -0.125 (inactive) in assay [5]; -0.218 (inactive) and 0.0277 (inactive) in [6]; 0.53 and -0.753 in [7]. Moreover, the z-score in assay [8] was -0.807 (inactive) and 0.12 (inactive); in [9], 0.283 (inactive) and 0.229 (inactive); in [10], 0.646 and 0.135; in assay [11], -0.179 and 0.44; in [12], -0.856 and 0.491; in assay [13] it was -0.141 and 0.284. Moreover, the z-score in assay [14] is 0.211 and -0.52; in assay [15], -0.239 and -0.0289; in assay [16] it was -0.606 and 0.493; in assay [17], -0.455 (inactive) and 0.104 (inactive); in assay [18], -0.606 and 0.0684; in assay [19], 0.0814 and -0.633. In [20], the z-score was 0.153 (inactive) and -0.285 (inactive). The composite z-score in assay [2] is -0.426 and -0.017.

As to `C[C@@H](ON=C1[C@H]2CCn3c(=O)n(-c4ccccc4)c(=O)n3[C@H]2[C@H](O)[C@@H]2O[C@H]12)c1cn([C@H](CO)Cc2ccccc2)nn1`, the z-score in [1] is 0.328 (inactive); in assay [3], 0.508 (inactive); in assay [4], 0.461 (inactive); in [5], 0.373 (inactive); in assay [6] it was 0.367 (inactive); in [7], 0.164. For the same compound, the z-score in assay [8] was -0.622 (inactive); in assay [9], -0.268 (inactive); in assay [10], 0.259; in assay [11], 0.158; in assay [12] it was -0.002; in assay [13], 0.567. For the same compound, the z-score is -0.463 in assay [14]; -0.259 in [15]; -0.998 in assay [16]; 0.31 (inactive) in assay [17]; -0.334 in assay [18]; -0.00977 in [19]. In assay [20], the z-score was -0.847 (inactive). For the same compound, in assay [2], the composite z-score is -0.049.

These data come from PubChem BioAssay.
